# In the supplement of paper PMC4466140:
# B1: unnamed (peptide)
# chain: RPPRPPPKPLHLRTE
# B2: unnamed (peptide)
# chain: YHSRRHPLALGFKYV
# How the values were obtained:
# Experiment in all cases: SPOT peptide array binding signal intensity (averaged, normalized) (arbitrary units (background-subtracted, floor 0; scale differs between SH3 domains)); higher = stronger binding of the SH3 domain to the peptide
# CaNbp2 = molecular target: CaNbp2
# Description: (§1)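 GST-tagged SH3 domains from S. cerevisiae (Sc), A. gossypii (Ag), C. albicans (Ca) and S. pombe (Sp) were incubated at 10 ug/ml overnight at 4 C on cellulose SPOT membranes carrying 292 synthetic 15-mer peptides mined from the S. cerevisiae proteome (cysteines replaced by serines). Binding was detected with anti-GST antibody, HRP secondary and chemiluminescence, quantified with Genespotter, and reported as normalized spot intensities averaged over biological replicates.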
# CaRvs167 = molecular target: CaRvs167
# Description: as §1
# CaRvs167-3 = molecular target: CaRvs167-3
# Description: as §1
# CaSho1 = molecular target: CaSho1
# Description: as §1
# CaSla1-D1-D2 = molecular target: CaSla1-D1-D2
# Description: as §1
# CaSla1-D3 = molecular target: CaSla1-D3
# Description: as §1
# ScAbp1 = molecular target: ScAbp1
# Description: as §1
# ScBbc1 = molecular target: ScBbc1
# Description: as §1
# ScBem1-D1 = molecular target: ScBem1-D1
# Description: as §1
# ScBzz1-D1 = molecular target: ScBzz1-D1
# Description: as §1
# ScBzz1-D2 = molecular target: ScBzz1-D2
# Description: as §1
# ScCyk3 = molecular target: ScCyk3
# Description: as §1
# ScFus1 = molecular target: ScFus1
# Description: as §1
# ScHof1 = molecular target: ScHof1
# Description: as §1
# ScHse1 = molecular target: ScHse1
# Description: as §1
# ScLsb1 = molecular target: ScLsb1
# Description: as §1
# ScLsb2 = molecular target: ScLsb2
# Description: as §1
# ScLsb3 = molecular target: ScLsb3
# Description: as §1
# ScLsb4 = molecular target: ScLsb4
# Description: as §1
# ScMyo3 = molecular target: ScMyo3
# Description: as §1
# ScMyo5 = molecular target: ScMyo5
# Description: as §1
# ScNbp2 = molecular target: ScNbp2
# Description: as §1
# ScPex13 = molecular target: ScPex13
# Description: as §1
# ScRvs167 = molecular target: ScRvs167
# Description: as §1
# ScSho1 = molecular target: ScSho1
# Description: as §1
# ScSla1-D1-D2 = molecular target: ScSla1-D1-D2
# Description: as §1
# ScSla1-D3 = molecular target: ScSla1-D3
# Description: as §1
# SpAbp1-D1 = molecular target: SpAbp1-D1
# Description: as §1
# SpBbc1 = molecular target: SpBbc1
# Description: as §1
# SpBzz1-D1 = molecular target: SpBzz1-D1
# Description: as §1
# SpBzz1-D2 = molecular target: SpBzz1-D2
# Description: as §1
# SpCyk3 = molecular target: SpCyk3
# Description: as §1
# SpHof1 = molecular target: SpHof1
# Description: as §1
# SpHof1-2 = molecular target: SpHof1-2
# Description: as §1
# SpHof1-3 = molecular target: SpHof1-3
# Description: as §1
# SpHse1 = molecular target: SpHse1
# Description: as §1
# SpLsb1 = molecular target: SpLsb1
# Description: as §1
# SpLsb4 = molecular target: SpLsb4
# Description: as §1
# SpMyo1 = molecular target: SpMyo1
# Description: as §1
# SpNbp2 = molecular target: SpNbp2
# Description: as §1
# SpPex13 = molecular target: SpPex13
# Description: as §1
# SpRvs167 = molecular target: SpRvs167
# Description: as §1
# SpSla1-D1-D2 = molecular target: SpSla1-D1-D2
# Description: as §1
# SpSla1-D3 = molecular target: SpSla1-D3
# Description: as §1
# AgAbp1 = molecular target: AgAbp1
# Description: as §1
# AgBbc1 = molecular target: AgBbc1
# Description: as §1
# AgBem1-D1 = molecular target: AgBem1-D1
# Description: as §1
# AgBzz1-D1 = molecular target: AgBzz1-D1
# Description: as §1
# AgBzz1-D2 = molecular target: AgBzz1-D2
# Description: as §1
# AgCyk3 = molecular target: AgCyk3
# Description: as §1
# AgFus1 = molecular target: AgFus1
# Description: as §1
# AgHof1 = molecular target: AgHof1
# Description: as §1
# AgHse1 = molecular target: AgHse1
# Description: as §1
# AgLsb1 = molecular target: AgLsb1
# Description: as §1
# AgLsb4 = molecular target: AgLsb4
# Description: as §1
# AgMyo5 = molecular target: AgMyo5
# Description: as §1
# AgNbp2 = molecular target: AgNbp2
# Description: as §1
# AgRvs167 = molecular target: AgRvs167
# Description: as §1
# AgSho1 = molecular target: AgSho1
# Description: as §1
# AgSla1-D1-D2 = molecular target: AgSla1-D1-D2
# Description: as §1
# AgSla1-D3 = molecular target: AgSla1-D3
# Description: as §1
# CaAbp1-D1 = molecular target: CaAbp1-D1
# Description: as §1
# CaAbp1-D2 = molecular target: CaAbp1-D2
# Description: as §1
# CaBbc1 = molecular target: CaBbc1
# Description: as §1
# CaBem1-D1 = molecular target: CaBem1-D1
# Description: as §1
# CaBzz1-D1 = molecular target: CaBzz1-D1
# Description: as §1
# CaBzz1-D2 = molecular target: CaBzz1-D2
# Description: as §1
# CaCyk3 = molecular target: CaCyk3
# Description: as §1
# CaFus1 = molecular target: CaFus1
# Description: as §1
# CaHof1 = molecular target: CaHof1
# Description: as §1
# CaHse1 = molecular target: CaHse1
# Description: as §1
# CaLsb1 = molecular target: CaLsb1
# Description: as §1
# CaLsb4 = molecular target: CaLsb4
# Description: as §1
# CaMyo5 = molecular target: CaMyo5
# Description: as §1
binder,measurement,setting,value
B1,SPOT peptide array binding signal intensity,CaNbp2,567
same,SPOT peptide array binding signal intensity,CaRvs167,67
same,SPOT peptide array binding signal intensity,CaRvs167-3,4.75
same,SPOT peptide array binding signal intensity,CaSho1,148
same,SPOT peptide array binding signal intensity,CaSla1-D1-D2,1990
same,SPOT peptide array binding signal intensity,CaSla1-D3,97.5
same,SPOT peptide array binding signal intensity,ScAbp1,3670
same,SPOT peptide array binding signal intensity,ScBbc1,57.5
same,SPOT peptide array binding signal intensity,ScBem1-D1,4
same,SPOT peptide array binding signal intensity,ScBzz1-D1,49
same,SPOT peptide array binding signal intensity,ScBzz1-D2,26
same,SPOT peptide array binding signal intensity,ScCyk3,1
same,SPOT peptide array binding signal intensity,ScFus1,8
same,SPOT peptide array binding signal intensity,ScHof1,0.5
same,SPOT peptide array binding signal intensity,ScHse1,131
same,SPOT peptide array binding signal intensity,ScLsb1,90
same,SPOT peptide array binding signal intensity,ScLsb2,8
same,SPOT peptide array binding signal intensity,ScLsb3,2810
same,SPOT peptide array binding signal intensity,ScLsb4,58
same,SPOT peptide array binding signal intensity,ScMyo3,72.8
same,SPOT peptide array binding signal intensity,ScMyo5,163
same,SPOT peptide array binding signal intensity,ScNbp2,1770
same,SPOT peptide array binding signal intensity,ScPex13,1500
same,SPOT peptide array binding signal intensity,ScRvs167,375
same,SPOT peptide array binding signal intensity,ScSho1,1530
same,SPOT peptide array binding signal intensity,ScSla1-D1-D2,2390
same,SPOT peptide array binding signal intensity,ScSla1-D3,4.5
same,SPOT peptide array binding signal intensity,SpAbp1-D1,2570
same,SPOT peptide array binding signal intensity,SpBbc1,6
same,SPOT peptide array binding signal intensity,SpBzz1-D1,1060
same,SPOT peptide array binding signal intensity,SpBzz1-D2,43
same,SPOT peptide array binding signal intensity,SpCyk3,≤ 0
same,SPOT peptide array binding signal intensity,SpHof1,65
same,SPOT peptide array binding signal intensity,SpHof1-2,15.5
same,SPOT peptide array binding signal intensity,SpHof1-3,237
same,SPOT peptide array binding signal intensity,SpHse1,216
same,SPOT peptide array binding signal intensity,SpLsb1,582
same,SPOT peptide array binding signal intensity,SpLsb4,1950
same,SPOT peptide array binding signal intensity,SpMyo1,318
same,SPOT peptide array binding signal intensity,SpNbp2,22
same,SPOT peptide array binding signal intensity,SpPex13,17
same,SPOT peptide array binding signal intensity,SpRvs167,865
same,SPOT peptide array binding signal intensity,SpSla1-D1-D2,13.5
same,SPOT peptide array binding signal intensity,SpSla1-D3,4
B2,SPOT peptide array binding signal intensity,AgAbp1,25.5
same,SPOT peptide array binding signal intensity,AgBbc1,12
same,SPOT peptide array binding signal intensity,AgBem1-D1,86
same,SPOT peptide array binding signal intensity,AgBzz1-D1,≤ 0
same,SPOT peptide array binding signal intensity,AgBzz1-D2,≤ 0
same,SPOT peptide array binding signal intensity,AgCyk3,4
same,SPOT peptide array binding signal intensity,AgFus1,566
same,SPOT peptide array binding signal intensity,AgHof1,19
same,SPOT peptide array binding signal intensity,AgHse1,187
same,SPOT peptide array binding signal intensity,AgLsb1,2
same,SPOT peptide array binding signal intensity,AgLsb4,2
same,SPOT peptide array binding signal intensity,AgMyo5,3.25
same,SPOT peptide array binding signal intensity,AgNbp2,41.5
same,SPOT peptide array binding signal intensity,AgRvs167,7.67
same,SPOT peptide array binding signal intensity,AgSho1,26
same,SPOT peptide array binding signal intensity,AgSla1-D1-D2,26
same,SPOT peptide array binding signal intensity,AgSla1-D3,17
same,SPOT peptide array binding signal intensity,CaAbp1-D1,156
same,SPOT peptide array binding signal intensity,CaAbp1-D2,81.5
same,SPOT peptide array binding signal intensity,CaBbc1,6.75
same,SPOT peptide array binding signal intensity,CaBem1-D1,121
same,SPOT peptide array binding signal intensity,CaBzz1-D1,64
same,SPOT peptide array binding signal intensity,CaBzz1-D2,22
same,SPOT peptide array binding signal intensity,CaCyk3,4
same,SPOT peptide array binding signal intensity,CaFus1,630
same,SPOT peptide array binding signal intensity,CaHof1,4.5
same,SPOT peptide array binding signal intensity,CaHse1,38.5
same,SPOT peptide array binding signal intensity,CaLsb1,1.75
same,SPOT peptide array binding signal intensity,CaLsb4,≤ 0
same,SPOT peptide array binding signal intensity,CaMyo5,38.5
same,SPOT peptide array binding signal intensity,CaNbp2,204
same,SPOT peptide array binding signal intensity,CaRvs167,44
same,SPOT peptide array binding signal intensity,CaRvs167-3,103
same,SPOT peptide array binding signal intensity,CaSho1,153
same,SPOT peptide array binding signal intensity,CaSla1-D1-D2,124
same,SPOT peptide array binding signal intensity,CaSla1-D3,23.5
same,SPOT peptide array binding signal intensity,ScAbp1,54
same,SPOT peptide array binding signal intensity,ScBbc1,2.75
same,SPOT peptide array binding signal intensity,ScBem1-D1,58
same,SPOT peptide array binding signal intensity,ScBzz1-D1,1.5
same,SPOT peptide array binding signal intensity,ScBzz1-D2,40.5
same,SPOT peptide array binding signal intensity,ScCyk3,13.5
same,SPOT peptide array binding signal intensity,ScFus1,368
same,SPOT peptide array binding signal intensity,ScHof1,16.5
same,SPOT peptide array binding signal intensity,ScHse1,480
same,SPOT peptide array binding signal intensity,ScLsb1,1.5
same,SPOT peptide array binding signal intensity,ScLsb2,6.5
same,SPOT peptide array binding signal intensity,ScLsb3,≤ 0
same,SPOT peptide array binding signal intensity,ScLsb4,12
same,SPOT peptide array binding signal intensity,ScMyo3,18.8
same,SPOT peptide array binding signal intensity,ScMyo5,24.2
same,SPOT peptide array binding signal intensity,ScNbp2,102
same,SPOT peptide array binding signal intensity,ScPex13,10.5
same,SPOT peptide array binding signal intensity,ScRvs167,31.2
same,SPOT peptide array binding signal intensity,ScSho1,592
same,SPOT peptide array binding signal intensity,ScSla1-D1-D2,65
same,SPOT peptide array binding signal intensity,ScSla1-D3,4.75
same,SPOT peptide array binding signal intensity,SpAbp1-D1,130
same,SPOT peptide array binding signal intensity,SpBbc1,8.75
same,SPOT peptide array binding signal intensity,SpBzz1-D1,122
same,SPOT peptide array binding signal intensity,SpBzz1-D2,2
same,SPOT peptide array binding signal intensity,SpCyk3,3
same,SPOT peptide array binding signal intensity,SpHof1,42.8
same,SPOT peptide array binding signal intensity,SpHof1-2,10.8
same,SPOT peptide array binding signal intensity,SpHof1-3,386
same,SPOT peptide array binding signal intensity,SpHse1,274
same,SPOT peptide array binding signal intensity,SpLsb1,50.5
same,SPOT peptide array binding signal intensity,SpLsb4,≤ 0
same,SPOT peptide array binding signal intensity,SpMyo1,14.5
same,SPOT peptide array binding signal intensity,SpNbp2,53
same,SPOT peptide array binding signal intensity,SpPex13,52
same,SPOT peptide array binding signal intensity,SpRvs167,66.2
same,SPOT peptide array binding signal intensity,SpSla1-D1-D2,1
same,SPOT peptide array binding signal intensity,SpSla1-D3,23.5
